Data taken from PubChem BioAssay (Tox21).
Records with an inconclusive call do not appear. Unmarked numbers belong to inactive results. Calls come from the whole dose curve; as a rule, active = well fitted cell-killing curve with a large enough effect in the repeat runs; inconclusive = weak or mixed curves, or effect the other way; inactive = flat fitted curve, though single readings scatter.
% is set by controls: 0 for no effect and ±100 for the full control effect.

Assay: Caspase-3/7 induction in HepG2 cells by small molecules, qHTS cell viability counter screen (AID 1346981); note: nearly all actives have a fitted effect of over 30% in size
Conditions: CellTiter-Fluor fluorescence, 17 h; series mostly up to 92.4 µM; activity change, negative = cytotoxicity: at the top concentration
Source text: U.S. Tox21 Program National Center for Advancing Translational Sciences [NCATS] NIH Chemical Genomics Center [NCGC] U.S. Environmental Protection Agency [EPA] National Institutes of Environmental Health Sciences [NIEHS] National Toxicology Program [NTP] U.S. Food and Drug Administration [FDA] Tox21 Assay Overview: Apoptosis is a process of programmed cell death and plays a central role in the development of multicellular organisms. It is a highly regulated process and induces cell death by activating caspases, which are the members of cysteine aspartic acid-specific protease (caspase) family. Caspases involved in apoptosis are classified by their mechanism of action as initiator caspases (caspase-2, -8, -9 and -10) and executioner caspases (caspase-3, -6, and -7). Inhibition of apoptosis results in number of cancers, autoimmune diseases, inflammatory diseases and viral infection. To identify small molecule compounds that induce apoptosis, a homogeneous, luminescent Caspase-Glo 3/7 assay was used. Wild type HepG2 cells were used to screen Tox21 libraries for identifying caspase-3/7 activity inducers. Also cytotoxicity of the compounds was tested in parallel by measuring the cell viability using CellTiter-Fluor assay system in the same wells.
Tox21 Assay Protocol Summary: HepG2 cells were dispensed at 2,000 per well in 5uL of culture medium into white solid bottom 1536-well plates (Corning Life Sciences, Corning, NY) using a Multidrop Combi (Thermo Scientific, Waltham, MA) dispenser. The assay plates were incubated at 37 C and 5% CO2 for 5hr, and then 23nL of compounds dissolved in DMSO and positive control were transferred using a Pintool station ([…], San Diego, CA). The assay plates were incubated at 37C and 5% CO2 for 17hr. For cytotoxicity read, after 16hr incubation at 37C, 1uL CellTiter-Fluor reagent (Promega Corporation, Madison, WI) was added to each well of the assay plates using Flying Reagent Dispenser (FRD, Aurora Discovery, San Diego, CA). After 1hr incubation at 37C and 5% CO2, the fluorescence signal was quantified using a ViewLux plate reader (PerkinElmer, Shelton, CT).
With Cc1cc2nc(N)sc2cc1C the “activity change, negative = cytotoxicity” value was 4.26%.
In the case of NC/C=C/C(=O)O, the “activity change, negative = cytotoxicity” value was -0.345% [at 42.5 µM].
For O=Cc1ccc(F)c(Br)c1, the “activity change, negative = cytotoxicity” value was 7.11%.
With CCCCCCCCOC(=O)CCCCCCCCC(=O)OCCCCCCCC the “activity change, negative = cytotoxicity” value was -0.388%.
In the case of OCCN(CCO)c1ccccc1, the “activity change, negative = cytotoxicity” value was 7.19%.
In the case of CCCS(=O)c1ccc2nc(NC(=O)OC)[nH]c2c1 (stereo not given), the “activity change, negative = cytotoxicity” value was 3.83% [at 42.5 µM].
For CCCN(CCC)C(=O)C(CCC(=O)O)NC(=O)c1ccccc1 (stereo not given), the “activity change, negative = cytotoxicity” value was 0.447% [at 42.5 µM].
For Cc1ccc(C(C)C)cc1O, the “activity change, negative = cytotoxicity” value was -1.84%.
With CC(CNC1CCCCC1)OC(=O)c1ccccc1 (stereo not given) the “activity change, negative = cytotoxicity” value was -0.464% [at 42.5 µM].
With Cc1nnc(SCC2=C(C(=O)O)N3C(=O)[C@@H](NC(=O)Cn4cnnn4)[C@H]3SC2)s1 the “activity change, negative = cytotoxicity” value was 3.72% [at 42.5 µM].
NC(Cc1ccc(F)cc1)C(=O)O (stereo not given) showed an activity change, negative = cytotoxicity of -1.98% [at 8.39 µM].
In the case of O=C(Cl)c1cccc([N+](=O)[O-])c1, the “activity change, negative = cytotoxicity” value was 4.76%.
With Cc1cc(NS(=O)(=O)c2ccc(N)cc2)nc(C)n1 the “activity change, negative = cytotoxicity” value was 0.451% [at 42.5 µM].
For Cc1c(C(=O)NCCO)[n+](=O)c2ccccc2n1[O-], the “activity change, negative = cytotoxicity” value was -0.0383% [at 42.5 µM].
With COc1ccccc1N1CCN(CCCNc2cc(=O)n(C)c(=O)n2C)CC1 the “activity change, negative = cytotoxicity” value was -0.229% [at 42.5 µM].
In the case of CC(=O)N(CC(O)CN(C(C)=O)c1c(I)c(C(=O)NCC(O)CO)c(I)c(C(=O)NCC(O)CO)c1I)c1c(I)c(C(=O)NCC(O)CO)c(I)c(C(=O)NCC(O)CO)c1I (stereo not given), the “activity change, negative = cytotoxicity” value was 5.21% [at 42.5 µM].
With CC(C)O the “activity change, negative = cytotoxicity” value was -1.97%.
For CC(C)NC[C@@H](O)COc1cccc2ccccc12, the “activity change, negative = cytotoxicity” value was -9.19% [at 42.5 µM].
For O=C1C=CC(=O)O1, the “activity change, negative = cytotoxicity” value was 9.7%.
In the case of Cc1ncc(CO)c(CN)c1O, the “activity change, negative = cytotoxicity” value was 4.57% [at 42.5 µM].
In the case of Cc1ccsc1C(=CCCN1CCC[C@@H](C(=O)O)C1)c1sccc1C, the “activity change, negative = cytotoxicity” value was 9.24% [at 42.5 µM].
In the case of CC(C)C(=O)OCC(C)(C)C(O)C(C)C (stereo not given), the “activity change, negative = cytotoxicity” value was -0.351%.
In the case of CCC1(C)NC(=O)NC1=O (stereo not given), the “activity change, negative = cytotoxicity” value was 5.13%.
For C=CCCC=C, the “activity change, negative = cytotoxicity” value was 0.676%.
For CCN(CCCc1ccccc1)CCCc1ccccc1, the “activity change, negative = cytotoxicity” value was -2.72% [at 42.5 µM].
With NS(=O)(=O)c1cc(-c2nn[nH]n2)c(NCc2cccs2)cc1Cl the “activity change, negative = cytotoxicity” value was -0.118% [at 42.5 µM].
For CC(C)C[C@H](NC(=O)OCC1c2ccccc2-c2ccccc21)C(=O)O, the “activity change, negative = cytotoxicity” value was 3.88%.
In the case of CCCCNCCCC, the “activity change, negative = cytotoxicity” value was 1.85%.
For FC(F)(F)C(Cl)(Cl)Cl, the “activity change, negative = cytotoxicity” value was 0.355%.
With CCOc1ccc(OCC)c(Cl)c1 the “activity change, negative = cytotoxicity” value was -1.44%.
In the case of NC1=NCC2c3ccccc3Cc3ccccc3N12 (stereo not given), the “activity change, negative = cytotoxicity” value was 5.93% [at 42.5 µM].
For NNS(=O)(=O)c1ccc(Oc2ccc(S(=O)(=O)NN)cc2)cc1, the “activity change, negative = cytotoxicity” value was -2.89%.
In the case of Oc1ccccc1C=NCc1ccccc1, the “activity change, negative = cytotoxicity” value was -2.36% [at 42.5 µM].
For C/C(=N\O)[C@@H](C)NCC(C)(C)CN[C@H](C)/C(C)=N/O, the “activity change, negative = cytotoxicity” value was 12.2% [at 42.5 µM].
In the case of O=C(O[C@@H](C(=O)O)[C@@H](OC(=O)c1ccccc1)C(=O)O)c1ccccc1, the “activity change, negative = cytotoxicity” value was 0.711%.
In the case of CCOC(=O)C(Br)c1ccccc1 (stereo not given), the “activity change, negative = cytotoxicity” value was -0.149%.
For OCC(CBr)(CBr)CBr, the “activity change, negative = cytotoxicity” value was 3.63%.
In the case of CC[C@H]1CC[C@H](NCc2cc3c(cc2OC)[C@H]2C[C@H]2C(=O)N3C)[C@H](c2ccccc2)N1, the “activity change, negative = cytotoxicity” value was -13.7%.
With CCOC(=O)C1CC(=O)C(=C(O)C2CC2)C(=O)C1 (stereo not given) the “activity change, negative = cytotoxicity” value was -1.02%.
In the case of COc1ccc(S(=O)(=O)Nc2nnc(CC(C)C)s2)cc1, the “activity change, negative = cytotoxicity” value was 3.5% [at 42.5 µM].
